HT1080 IDH1KD tx = HT-1080 IDH1 knockdown cell toxicity (counter line). HT-1080 IDH1 knockdown viability, ATP luminescence, 48 h. Potency, µM (top dose mostly 46.1 µM), hits mostly cytotoxic. 360,000 tested, 2% active. AID 686971
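HT-1080-IDH1KD cells (IDH1 knocked down), 750/well in RPMI with 5% FBS, treated with compound 48 h at 37 degrees C. Viability by CellTiter-Glo luminescence, normalised to DMSO and no-cell wells; concentration-response curves classed.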
HepG2 viability = kills HepG2 cells in TGF-b inhibitor counter-screen; AID 588856; 410,000 tested, 0.76% active; Potency, µM (titrated, usually from 46.1 µM), usual class: cytotoxic; HepG2 CAGA-GFP viability, ATP luminescence, 18 h
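HepG2 CAGA-GFP cells (1000/well, DMEM with 1% FBS) received compound, then TGF-beta at 500 pg/mL final, and were incubated 18 hours at 37 degrees C. Viability was read by CellTiter-Glo luminescence. Media-only wells were set as complete cell-killing and DMSO as no toxicity.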
TDP1 cell CPT = growth inhibition of DT40 Tdp1-/-;hTDP1 cells with camptothecin (screen for TDP1 inhibitors); chicken DT40 Tdp1-/-;hTDP1 cells + 20 nM CPT, ATP luminescence, 48 h; 420,000 tested, 12% active; AID 686979; Potency, µM (doses to about 46.2 µM), usual class: inhibitors; note: nearly all actives have a fitted effect of over 55% in size
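Cell growth measured by CellTiter-Glo luminescence after a minimum 48 h, 37 C compound exposure with 20 nM CPT in Tdp1-knockout DT40 cells stably expressing hTDP1, seeded 400/well; qHTS titration format.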
HT1080-NT tox = kills 2HG-producing HT-1080-NT fibrosarcoma cells | HT-1080-NT fibrosarcoma viability, CellTiter-Glo ATP luminescence, 48 h | Potency, µM (doses to about 46.1 µM), hits mostly cytotoxic | 360,000 tested, 1.6% active | AID 686970;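 note: NT is the 2HG producing partner of a matched IDH1 knockdown line; nearly all actives have a fitted effect of over 55% in size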
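Viability of the 2HG-overproducing fibrosarcoma line after 48 hours of compound exposure at 37 degrees C was determined by luminescence with CellTiter-Glo, and concentration-effect curves were then fitted and categorized.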
TDP1 cell noCPT = qHTS for Inhibitors of human tyrosyl-DNA phosphodiesterase 1 (TDP1): qHTS in cells in absence of CPT. 420,000 tested, 15% active. AID 686978, 2013. Potency, µM (series often up to 46.2 µM), actives largely listed as inhibitors. DT40 Tdp1-/- hTDP1 cells, no CPT, ATP luminescence, 48 h; note: nearly all actives have a fitted effect of over 55% in size
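Cells were dispensed at 400 per well, compounds added by pin tool, plates incubated ≥48 hr at 37 °C, then CellTiter-Glo added for 30 min at room temperature before luminescence reading. Line: DT40 Tdp1-/- complemented with hTDP1; camptothecin omitted.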
TGFb SMAD3 inh = TGF-b pathway inhibition | HepG2 CAGA-GFP TGF-b/SMAD3 reporter, GFP fluorescence, 18 h; TGF-beta stimulated, 500 pg/mL final | Potency, µM (top dose mostly 46.1 µM), most hits filed as inhibitors | 410,000 tested, 1.2% active; note: nearly all actives have a fitted effect of over 65% in size
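Smad-responsive CAGA-GFP expression was quantified in HEPG2 cells exposed to compounds and 500 pg/mL final TGF-beta for 18 h at 37 degrees C; unstimulated wells defined full inhibition.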
Hits are given with their value; n = inactive; u = inconclusive; x = no result shown. Most compounds without a hit are left out; they make up all but 17% or so of the library. Calls come from the whole dose curve; as a rule, active = well fitted curve in the direction sought with a large enough effect; inconclusive = small, poorly fitted or top-dose-only effect, or another doubt; inactive = no such curve, though single readings can be large; an effect the other way counts as inactive or inconclusive.

SMILES	HT1080 IDH1KD tx	HepG2 viability	TDP1 cell CPT	HT1080-NT tox	TDP1 cell noCPT	TGFb SMAD3 inh
CCOc1ccc(NC(=O)Nc2ccon2)cc1	n	n	u	n	u	n
COCCNc1nc(Nc2ccc(C)cc2C)c2sc(-c3ccccc3)cc2n1	u	n	25.9µM	u	18.4µM	n
CC1CCCC(C)N1C(=O)COc1ccc([N+](=O)[O-])cc1Cl (stereo not drawn)	n	n	u	n	u	n
COc1ccc(C2c3c(-c4ccccc4O)n[nH]c3C(=O)N2CCc2ccccc2)cc1 (stereo not drawn)	x	n	u	x	16µM	u
Cc1cc(Br)cn2c(Cc3ccsc3)c(-c3cccc(Br)c3)nc12	n	x	n	n	n	x
Cc1cc(Cl)ccc1C(=O)C1CCCN(C(=O)c2cc(C(C)C)no2)C1 (stereo not drawn)	n	n	u	n	n	n
COC(=O)c1ccc(/C=C/C(=O)OCC(=O)Nc2sccc2C(N)=O)cc1	n	n	u	n	u	n
C=CCNc1nc(NCCOC)c2sc(-c3ccccc3)cc2n1	u	n	u	u	13µM	u
COc1ccc(OCCN2CCC(C(=O)NC(c3ccccn3)c3ccccc3OC)CC2)cc1 (stereo not drawn)	n	n	u	n	n	n
Cc1ncc(CN2CCCC(C(=O)Nc3ccc(-c4cccc(F)c4)cc3)C2)n1C (stereo not drawn)	u	n	23µM	u	u	u
C[C@@H]1CCC[C@H](C)N1Cc1nc(Cc2ccccc2Cl)no1	n	n	15µM	n	u	n
O=C(Cn1ncc2c3ccccc3n(Cc3ccccc3)c2c1=O)NCCCN1CCCCC1	x	n	n	x	u	u
Cc1csc2c(N3CCN(S(=O)(=O)c4ccc(Cl)cc4)CC3)ncnc12	n	n	n	n	23µM	n
COc1cc(=O)n2c(c1C(=O)NCc1ccco1)CCN(C(=O)c1ccccc1-c1ncc[nH]1)CC2	x	x	n	x	n	x
COc1ccc(-n2c(=O)c3c4c(sc3n3c(=S)[nH]nc23)CCCC4)cc1	n	n	u	u	u	n
CN(O)/C=C/C(=O)c1ccc(Br)cc1	n	n	16µM	n	u	n
COc1cc(NC(=O)Cn2c(=O)n(Cc3ccccc3Cl)c(=O)c3cc(OC)c(OC)cc32)cc(OC)c1	x	n	n	x	n	n
Cc1cc(C)n2nc(SCC(=O)Nc3cc(Cl)ccc3C)nc2n1	x	n	x	x	x	n
Cc1cc(Cl)ccc1OC(C)C(=O)NNC(=O)C1CCCCC1C(=O)O (stereo not drawn)	n	n	n	n	n	n
O=C(CCc1ccccc1)NCC(=O)N/N=C/c1ccc(O)cc1O	u	n	u	n	u	u
CCN1CCCC1CNc1ncnc2c1[nH]c1ccc(Cl)cc12 (stereo not drawn)	u	n	u	14.6µM	u	n
O=C(CCN1CCN(c2ccc([N+](=O)[O-])cc2)CC1)c1ccc(Cl)cc1	n	n	3.7µM	n	4.6µM	u
O=S(=O)(NCc1ccccc1Cl)c1ccc(N2CCCCS2(=O)=O)cc1	x	n	16.4µM	x	20.6µM	u
O=C(Nc1ccc(C(=O)N2CCCCC2)cc1)[C@H]1O[C@@H](n2ccc(=O)[nH]c2=O)[C@H](O)[C@@H]1O	n	n	n	n	n	n
COc1cc(NC(=O)C(Cc2ccccc2)NS(=O)(=O)c2cccc3nsnc23)cc(OC)c1 (stereo not drawn)	x	n	16.4µM	x	16.4µM	n
SMILES	HT1080 IDH1KD tx	HepG2 viability	TDP1 cell CPT	HT1080-NT tox	TDP1 cell noCPT	TGFb SMAD3 inh
CN(C)S(=O)(=O)c1ccc2nc(NC(=O)c3cccnc3)sc2c1	n	n	n	n	n	n
CCn1cc(C(=O)Nc2ccc(C(C)C)cc2)c2cc(OC)c(OC)cc2c1=O	x	n	u	x	16µM	n
C=CCONC(=O)c1cc(OCC(F)(F)F)ccc1OCC(F)(F)F	n	n	n	n	n	n
Cc1c(C(=O)OC2CCC(C)CC2)[nH]c2c1C(=O)CC(c1ccc(F)cc1)C2 (stereo not drawn)	x	n	u	x	18µM	n
O=C(C1CCCN(Cc2cccc(Cl)c2)C1)N1CCCCC1 (stereo not drawn)	n	n	u	n	25.9µM	n
CCN(CC)S(=O)(=O)c1cc(NC(=O)COc2ccc(C#N)cc2OC)ccc1C	n	n	20.6µM	n	23.1µM	u
COc1cc(C(=O)N2CC(=O)Nc3ccccc32)cc(OC)c1OC	u	n	8.2µM	u	8.2µM	n
CC(C)(C)C(CO)NC(=O)c1ccc[nH]1 (stereo not drawn)	n	n	n	n	n	n
CCOC(=O)c1c(C)cc2c(CO)n[nH]c(=O)c2c1C	n	n	u	n	u	n
CCOC(=O)Cc1ccc(NC(=O)NCc2ccc3c(c2)CCN3C(=O)CC)cc1	x	n	n	x	n	n
COC(=O)c1ccc(NC(=O)C2CC2)o1	n	n	n	n	n	n
COc1ccc(-c2cc(C(=O)NCc3cccc(C(F)(F)F)c3)[nH]n2)c(C)c1	n	n	26µM	n	u	u
COc1ccccc1NC(=O)Cn1c(C)cc(C)c(C#N)c1=O	x	n	n	x	n	n
COc1ccccc1-c1cnc(C(O)c2cccc(C)c2C)[nH]1 (stereo not drawn)	n	n	15µM	n	16µM	n
O=C(CCc1nc2ccccc2c(=O)[nH]1)NCc1cccc(Cl)c1	u	n	21µM	21µM	23µM	n
CCc1ccc(O)c(C(=O)c2cnc3cc(-c4ccc(C)cc4)nn3c2)c1	x	n	u	x	n	n
CCN(CC)C1CCN(C(=O)c2ccc(OC3CCN(C(=O)CCOC)CC3)cc2)C1 (stereo not drawn)	n	n	n	n	n	n
N#Cc1cccc(-c2nc(N3CCNCC3)c3ccccc3n2)c1	x	x	u	x	18µM	x
COc1ccc(N2CC(C(=O)Nc3ccc(S(=O)(=O)Nc4nccs4)cc3)CC2=O)c(OC)c1 (stereo not drawn)	n	n	n	n	n	n
O=C(c1cnc2n(c1=O)CCS2)N(c1ccccc1)C1CCCCC1	n	n	u	n	u	n
Cc1cccc(N2CCN(C(=O)c3nn(C)c4c3CS(=O)(=O)c3ccccc3-4)CC2)c1C	n	n	13µM	n	16µM	n
